Compound activity from PubChem.
TDP1 cell CPT: qHTS for Inhibitors of human tyrosyl-DNA phosphodiesterase 1 (TDP1): qHTS in cells in presence of CPT; chicken DT40 Tdp1-/-;hTDP1 cells + 20 nM CPT, ATP luminescence, 48 h; Potency, µM (doses to about 46.2 µM), for inactives: at the highest dose activity change, negative = growth inhibition, actives largely listed as inhibitors; 420,000 tested, 12% active; also: potency is read from the fitted curve at half-maximal effect; % is scaled to controls: 0 for no effect and ±100 for the full control effect; nearly all actives have a fitted effect of over 55% in size
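Chicken DT40 Tdp1-/- cells stably complemented with human TDP1 were seeded at 400 cells/well in medium containing 20 nM camptothecin, exposed to pin-transferred compounds, and grown at 37 °C for at least 48 hr. Viability was read as ATP luminescence.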
TDP1 block: qHTS Assay for Inhibitors of Tyrosyl-DNA Phosphodiesterase (TDP1); Tyrosyl-DNA phosphodiesterase 1 (Homo sapiens), Q9NUW8; recombinant TDP1, AlphaScreen DNA substrate cleavage; Potency, µM (highest dose often 130 µM), without a hit: at the top dose activity change, negative = inhibition, most hits filed as inhibitors; 350,000 tested, 0.28% active; AID 485290, 2010; also: potency is read from the fitted curve at half-maximal effect; % is scaled to controls: 0 for no effect and ±100 for the full control effect; nearly all actives have a fitted effect of over 40% in size
Target sequence (Q9NUW8 whole entry, looked up): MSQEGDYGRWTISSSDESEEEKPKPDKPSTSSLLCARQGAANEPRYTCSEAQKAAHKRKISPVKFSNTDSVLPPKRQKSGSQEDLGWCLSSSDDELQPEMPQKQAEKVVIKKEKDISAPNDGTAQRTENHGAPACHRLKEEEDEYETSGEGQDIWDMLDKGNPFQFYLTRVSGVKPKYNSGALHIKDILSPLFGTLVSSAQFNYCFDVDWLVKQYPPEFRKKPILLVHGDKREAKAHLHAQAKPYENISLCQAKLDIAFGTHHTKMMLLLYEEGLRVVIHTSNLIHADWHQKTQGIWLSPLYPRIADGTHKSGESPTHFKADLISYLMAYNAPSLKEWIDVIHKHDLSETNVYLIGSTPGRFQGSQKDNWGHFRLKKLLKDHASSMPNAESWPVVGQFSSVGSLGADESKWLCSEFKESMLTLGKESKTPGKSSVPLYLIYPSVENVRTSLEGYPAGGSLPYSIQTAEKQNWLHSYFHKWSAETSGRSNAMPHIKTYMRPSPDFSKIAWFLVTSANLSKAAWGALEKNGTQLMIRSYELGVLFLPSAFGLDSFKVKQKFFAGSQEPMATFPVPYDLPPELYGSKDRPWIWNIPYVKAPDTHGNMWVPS
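Here, a 5' biotin and 3' phosphotyrosine-FITC DNA oligonucleotide reports Tdp1 activity: intact substrate bridges AlphaScreen beads, while cleavage leaves a 3' phosphate and drops signal. All incubations at room temperature.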
miR-21 reporter: qHTS Assay for Modulators of miRNAs and/orActivators of miR-21; HeLa miR-21 FLuc reporter, luciferase, 48 h; Potency, µM (series often up to 38.3 µM), inactives show at the top dose activity change, positive = activation, hits mostly activators; 340,000 tested, under 10 active;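 also: % of control where 0% means no effect; miR-21 action dims this reporter so a rising signal means less miR-21 action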
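Luminescence from a firefly luciferase reporter carrying a miR-21 binding site downstream, stably expressed under a CMV promoter in HeLa cells that make miR-21 endogenously, reports miRNA modulation after 48 h compound exposure up to approximately 40uM final.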
uPA surface inh: qHTS for Inhibitors of Cell Surface uPA Generation. cell surface uPA generation assay, qHTS. Potency, µM (highest dose often 38.3 µM), for inactives: top-dose activity change, negative = inhibition, usual class: inhibitors. 330,000 tested, 0.31% active. AID 540303, 2011; active = well fitted inhibition curve with a large enough effect; inconclusive = small, poorly fitted or top-dose-only effect; inactive = no such curve, though single readings can be large or run the other way; tested in mouse RAW 264.7 cells; also: potency is read from the fitted curve at half-maximal effect; % is scaled to controls: 0 for no effect and ±100 for the full control effect; nearly all actives have a fitted effect of over 55% in size
DT40 TDP1 no CPT: qHTS for Inhibitors of human tyrosyl-DNA phosphodiesterase 1 (TDP1): qHTS in cells in absence of CPT; Potency, µM (highest dose often 46.2 µM), without a hit: top-dose activity change, negative = growth inhibition, actives largely listed as inhibitors; DT40 Tdp1-/- hTDP1 cells, no CPT, ATP luminescence, 48 h; 420,000 tested, 15% active; also: potency is read from the fitted curve at half-maximal effect; % is scaled to controls: 0 for no effect and ±100 for the full control effect; nearly all actives have a fitted effect of over 55% in size
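DT40 Tdp1-/-;hTDP1 cells, no CPT (DMSO vehicle only), 400 cells/well; compounds pin-transferred; ≥48 hr, 37 °C; CellTiter-Glo 30 min RT dark, luminescence read.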
The depositor's hits bear a star; ? = inconclusive; nt = no result given; [ ] = remark or other dose. Most compounds without a hit are left out; they make up all but 16% or so of the library. Unless noted, calls follow the shape of the dose curve; as a rule, active = well fitted curve in the direction sought with a large enough effect; inconclusive = small, poorly fitted or top-dose-only effect, or another doubt; inactive = no such curve, though single readings can be large; an effect the other way counts as inactive or inconclusive.

SMILES	TDP1 cell CPT	TDP1 block	miR-21 reporter	uPA surface inh	DT40 TDP1 no CPT
CCOC(=O)C1(Cc2ccccc2C)CCCN(S(=O)(=O)c2cccnc2)C1 (stereo not drawn)	?	-5%	4%	nt	16µM*
COc1cccc(-c2nccc(NCc3ccccc3OC)n2)c1	-29%	nt	nt	nt	?
COc1ccc(Cc2[nH]n3c(=O)cc(C)nc3c2-c2ccccc2)cc1	?	1%	0%	-2%	?
CC(C)CCOc1ccc(C2=NNC(=O)CC2)cc1	8%	-4%	-58%	-3%	-3%
Cc1ccc(CN(Cc2ccco2)C(=O)c2ccccc2Cl)o1	23µM*	12%	22%	nt	?
O=C(COC(=O)c1ccc[nH]c1=O)NC1CCCCC1	-14%	nt	-1%	9%	19%
Cc1cc(Br)ccc1NC(=O)CNC(=O)CNc1cccc([N+](=O)[O-])c1	21µM*	1%	nt	10%	?
CC(C)(C)C(=O)Cn1ncc(Br)c(Br)c1=O	4.6µM*	5%	?	?	1.8µM*
O=c1cc(N2CCOCC2)oc2c(-c3ccccc3)cccc12	8.2µM*	10%[56.1 µM]	nt	nt	7.3µM*
Cc1ccc(OCC(=O)c2cc(C)n(C3CC3)c2C)c([N+](=O)[O-])n1	?	-8%	-45%	-2%	23µM*
Cc1c(N)c(C(C)(C)C)cc(C(C)(C)C)c1[N+](=O)[O-]	?	6%	2%	4%	?
COCC(=O)N1CCc2cc(OC)c(OC)cc2C1COc1ccc2c(C)cc(=O)oc2c1 (stereo not drawn)	-27%	-3%	2%	nt	?
COc1ccc2cc3c(N)nn(C(=O)c4ccc(F)cc4)c3nc2c1	?	nt	21%	-1%	10µM*
CCCCn1c(Oc2ccc(C(=O)OC)cc2)nc2c1c(=O)n(C)c(=O)n2C	16µM*	3%	0%	16%	11µM*
CCN(CC)S(=O)(=O)c1ccc(C(O)=C(C#N)c2nc3ccccc3n2C)cc1	16µM*	nt	nt	-2%	13µM*
O=[N+]([O-])c1ccc(Cl)c(-c2ccc(/C=N/n3cnnc3)o2)c1	3%	nt	-2%	-2%	-20%
O=[N+]([O-])c1ccc(Oc2ccc(S(=O)(=O)N3CCCCC3)cc2)cc1	16µM*	0%	-6%	-3%	15µM*
CCN(CC)S(=O)(=O)c1ccc(S(=O)(=O)Nc2c(C)nn(C)c2C)cc1	6.5µM*	4%	nt	-7%	4.6µM*
N#Cc1ccccc1S(=O)(=O)N1CCN(C(=O)CN(Cc2ccco2)Cc2cccs2)CC1	?	nt	nt	nt	16µM*
O=C1C2CCCN2C(c2ccco2)N1c1ccc(F)cc1 (stereo not drawn)	4%	7%	-1%	-8%	-1%
O=C(CSc1nc(C(F)(F)F)cc(=O)[nH]1)Nc1cccc2ccccc12	-2%	-5%[0.505 µM]	nt	-1%	-28%
Nc1c(C(=O)NCc2ccco2)c2nc3ccccc3nc2n1CCc1ccc(F)cc1	21µM*	-2%	8%	-9%	18µM*
O=C(O)CCn1c(=O)[nH]c(=O)n(CCC(=O)O)c1=O	5%	-1%	-1%	3%	0%
CC(=O)c1c(C)[nH]c(C(=O)CSc2nc3ccc(C)cc3[nH]2)c1C	?	7%	4%	7%	15µM*
COC(=O)[C@H]1C[C@@H]1[C@H](NC(C)=O)c1ccccc1	nt	11%	nt	nt	nt
SMILES	TDP1 cell CPT	TDP1 block	miR-21 reporter	uPA surface inh	DT40 TDP1 no CPT
CCC(=O)N1CCc2cc(CNC(=O)c3ccc(C#N)cc3)ccc21	?	2%	-1%	nt	-23%
O=C(O)c1cccc(CSc2nnc(-c3ccc(Cl)cc3)o2)c1	15%	4%	17%	5%	-16%
CN(C)c1nc(NCc2ccccc2)nc(N/N=C/c2ccccc2F)n1	nt	2%	2%	nt	nt
Cc1[nH]nc2nc(SCC(=O)NC3CCCCC3)n(-c3ccc(Br)cc3)c(=N)c12	8.2µM*	-10%	0%	-16%	6.5µM*
CC[C@]12c3[nH]c4cc(-c5ccco5)ccc4c3CCN1C(=O)[C@@H](CC(=O)NC(C)(C)C)C[C@@H]2C(=O)N1CCN(C(=O)C2CC2)CC1	15µM*	1%[56.1 µM]	nt	6%	21µM*
COc1cc(N=Nc2ccc(Br)cc2)cc(C=O)c1O	5.2µM*	nt	nt	nt	4.6µM*
Cc1ccc(CC(=O)NC(C)CCc2ccccc2)cc1 (stereo not drawn)	3%	-1%	-9%	-3%	?
CCc1nc2ccc(C(=O)Nc3cccc(OCC(=O)N(C)C)c3)cn2c1N(C)Cc1cc2ccccc2s1	16µM*	nt	nt	nt	16µM*
COCCOC(=O)c1c(C)oc2ccc(OC(=O)c3ccco3)cc12	10%	4%	-45%	7%	12%
O=C(O)CCC(=O)OCc1c(-c2ccccc2)ncc2ccccc12	0%	1%	nt	-7%	-7%
COC(=O)[C@]12CCCCC=C1N(CCC1=CCCCC1)C(=O)[C@H](CC(=O)N1CCCCC1)C2	18µM*	nt	nt	nt	23µM*
CCCCOc1ccc(C(=O)OCC(=O)c2c(N)n(C)c(=O)n(C)c2=O)cc1	-19%	1%	nt	4%	-13%
Cc1cc(N/N=C/c2ccccc2)nc(NCc2ccccc2)n1	4.6µM*	8%	-11%	-8%	2.6µM*
O=[N+]([O-])c1ccc(NCCCc2ccccc2)cc1	?	nt	nt	nt	18µM*
COc1ccccc1N1CCN(C(=O)c2cc3cc(Cl)ccc3[nH]2)CC1	16µM*	4%	-3%	20%	18µM*
COc1ccc(C(=O)c2c(N)c(-c3nc(-c4ccccc4)cs3)c3ccccn23)cc1	?	0%	3%	nt	?
Cc1cccc(C[C@H](C(=O)O)N2C(=O)c3ccc(C(=O)O)cc3C2=O)c1	nt	3%	nt	nt	nt
O=C(/C=C/c1cccc(Br)c1)N1CCN(c2ccccn2)CC1	-3%	9%	-5%	-1%	-4%
CCN(CC)C(=O)c1sc(NC(=O)c2ccc(C)c([N+](=O)[O-])c2)c(C#N)c1C	?	3%	-14%	1%	21µM*
O=C(Nc1cccc2c1CCCC2)C1CCN(c2nnnn2-c2ccccc2)CC1	?	3%	-1%	1%	16µM*
COc1ccc(OC)c(NS(=O)(=O)c2ccc3c(c2)CCCN3C(=O)C2CCC2)c1	23µM*	4%	4%	nt	?
CCC(C)c1ccccc1NC(=O)C(C)OC(=O)CN1C(=O)NC(C)(C)C1=O (stereo not drawn)	5%	0%	nt	-2%	-2%
O=C(NCCCN1CCCC1)Nc1ccc(F)cc1	1%	nt	0%	2%	4%
